Screens deposited in PubChem by several laboratories.
HSV augment: HSV replication enhancement; maximum fold increase; 0.005% of 220,000 active; HSV replication augmentation in cells, fold increase; in the data active = maximum fold increase above about 1.5; inconclusive = no clear call, values can overlap the other calls; tested in PC3 cells
ROMK primary: modulators of human ROMK potassium channel | AID 1918 | B-score at 10 µM | 2% of 130,000 active | P48048 | Tet-inducible ROMK, thallium flux fluorescence; actives lie on both sides;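 active = signal ratio slope over the read window, or its plate-corrected B-score, at least 3 SD from the plate mean, either direction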;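 note: B-score of the F/F0 ratio slope over 7 to 12 s after thallium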
Target sequence (P48048 whole entry, looked up): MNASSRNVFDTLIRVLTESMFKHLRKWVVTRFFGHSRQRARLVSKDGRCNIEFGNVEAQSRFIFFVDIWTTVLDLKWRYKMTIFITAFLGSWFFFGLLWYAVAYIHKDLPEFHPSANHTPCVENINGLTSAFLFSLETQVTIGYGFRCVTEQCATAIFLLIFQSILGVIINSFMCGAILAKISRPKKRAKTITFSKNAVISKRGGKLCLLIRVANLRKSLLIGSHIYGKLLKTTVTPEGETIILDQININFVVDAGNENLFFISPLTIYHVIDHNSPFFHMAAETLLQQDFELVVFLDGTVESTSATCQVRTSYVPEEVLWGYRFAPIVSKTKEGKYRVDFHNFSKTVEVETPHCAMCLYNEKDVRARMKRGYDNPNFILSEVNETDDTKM
Ins promoter up: MIN6 insulin promoter up-regulation | 0.3% of 190,000 active | AID 1625 | z-score at 5 µM | MIN6 insulin promoter-GFP reporter, high-content imaging; hits give high values;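 active = z-score above 3 at 5 µM with at least 500 cells counted in the well; inconclusive = wells under 500 cells, flagged as cytotoxic or low count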
Insulin prom inh: TRM-6 insulin promoter activity inhibition | TRM-6 cells (human fetal islet line), insulin promoter-eGFP reporter, imaging; reporter expression induced with tamoxifen | inhibition, % at 2 µM | 0.9% of 130,000 active;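 active = inhibition above the mean plus 3 SD, with well images judged a real hit on visual review, cut at about 60% in these data, passing the limit was not always enough; inconclusive = inhibition over the cutoff but images rejected on review; inactive = inhibition not above the cutoff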
Tb hexokinase: blocks Trypanosoma brucei hexokinase 1 activity. AID 1430. recombinant TbHK1, G6PDH-coupled NADH A340. 0.11% of 220,000 active. inhibition, % at 10 µM;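 active = inhibition of 50% or more in the single-dose primary screen; inactive = inhibition below 50%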
ROMK hit retest: confirmation of human ROMK potassium channel modulators; shares compounds with ROMK primary; 54% of 3,000 active; ROMK thallium flux, fluorescence ratio; hits give low values; normalized thallium flux (F/F0 slope) at 10 µM;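 active = Flux at 10 µM at least 3 SD below or above vehicle control mean in one or both replicates; inconclusive = no clear call, values can overlap the other calls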
* hit, by the source's call; i = inactive; ? = inconclusive; . = no result given. Many of the other results were omitted from the sample, so hits are more common in it than they were.

SMILES	HSV augment	ROMK primary	Ins promoter up	Insulin prom inh	Tb hexokinase	ROMK hit retest
Cc1ccc(-c2nnc(CCC(=O)NCC3C4CC5CC(C4)CC3C5)o2)s1 (stereo not given)	i	-0.93	0.86	.	-12	.
O=C(CSc1nnc2ccccn12)N1CCc2ccccc21	i	-0.21	0.44	17	4	.
O=C(O)c1ccc(N2C(=O)Nc3ccccc3N2O)cc1	i	0.13	.	.	0	.
COc1cc(/C=C(/C#N)C(=O)Nc2ccccc2)c(Br)cc1OCc1ccc(C(=O)O)cc1	i	-5*	.	.	-17	0.055*
Cc1ccc(N2CCN(C(=O)N3CCCC3)CC2)cc1Cl	i	-0.94	-0.48	43	5	.
Cc1ccc(NC(=O)Cc2ncc(C(F)(F)F)cc2Cl)cc1Cl	i	.	0.29	-9	2	0.067*
CCn1c(SCC(=O)O)nnc1-c1cccnc1	i	0.28	.	.	7	.
Cc1nc2ncccn2c1-c1csc(Nc2ccc(N(C)C)cc2)n1	i	7.2*	-1.1	-42	-10	0.093
O=C(CCN1C(=O)C2C3C=CC(C3)C2C1=O)N1CCN(c2ccc(F)cc2)CC1 (stereo not given)	i	.	-0.12	.	2	.
COC/C=C/C1=CC2=CC(=O)C(C)(O)C(=O)C2=CO1 (stereo not given)	i	.	.	.	.	.
CCCCCOC(=O)c1[nH]c2c(c1C)C(=O)CC(c1ccco1)C2 (stereo not given)	i	2.1	?	-37	12	0.085
NC(=O)c1sc2nccc(Nc3ccccc3)c2c1N	i	.	-3.4	-26	-11	0.06*
O=[N+]([O-])c1ccc(N2CCOCC2)cc1O	i	.	-0.26	.	-16	.
COc1ccc(C(=O)/C=C/C(=O)N(Cc2ccccc2OC)C(C(=O)NC2CCCCC2)c2ccncc2)c(O)c1 (stereo not given)	i	-3.7*	-0.44	-44	-2	0.066*
COCCNC(=O)/C(C#N)=C/c1cccc(/C=C(\C#N)C(=O)NCCOC)c1	i	.	0.15	3	-11	0.037*
COc1ccc(C(=O)O/N=C(\N)Cc2ccc([N+](=O)[O-])cc2)c(OC)c1	i	.	-0.15	.	-11	.
Brc1ccc(-c2csc(N3CCOCC3)n2)cc1	i	0.42	-0.65	.	-5	.
O=C1/C(=C/c2cccnc2)SC(=S)N1CC1CCCO1 (stereo not given)	i	-4*	2.4	27	-11	?
Cc1cccc(-c2nc(CSCC(=O)N3CCN(c4ccccn4)CC3)c(C)o2)c1	i	-4.3*	.	36	-4	0.053*
CC(C)COC(=O)/C(C#N)=C/c1c[nH]c2ccccc12	i	.	0.6	.	1	0.034*
CC(C1CC2CCC1C2)n1c(-c2cccs2)n[nH]c1=S (stereo not given)	i	.	-0.04	.	9	.
COc1ccc(CC(=O)Nc2cc(Cl)ccc2C(=O)O)cc1	i	-0.14	0.32	50	-5	.
Cc1cc(CNCc2c(C(=O)N3CCCCCCC3)nc3ccc(Cl)cn23)nn1C	i	1.9*	-0.52	40	0	0.081
Cc1ccc(CNC(=O)C(=O)NCC2OCCN2C(=O)c2ccc(Cl)cc2)cc1 (stereo not given)	i	0.3	-0.14	-37	-2	.
CC(C)Cn1cc(C(=O)NC2CCN(Cc3ccccc3)CC2)c2c3ccccc3n(C)c2c1=O	.	-2.2*	-3.1	.	-23	0.068*
SMILES	HSV augment	ROMK primary	Ins promoter up	Insulin prom inh	Tb hexokinase	ROMK hit retest
Cc1cccc(OC(=O)c2sc(Cl)nc2C)c1	i	0.14	0.08	8	-14	.
NCCOc1ccc(C23CC4CC(CC(C4)C2)C3)cc1	i	-2.9*	-0.06	.	15	0.063*
COc1ccc(-c2c[n+]3c4n2CCCCC4=C(c2ccc(Br)cc2)C3)cc1	.	-4.6*	-2.2	.	-14	0.052*
Cc1cc(Cl)n2c(nc3cc(F)c(F)cc32)c1C#N	i	-7.2*	0.88	-118	-3	0.053*
Cc1c(NC(=O)/C(C#N)=C/c2ccccc2)c(=O)n(-c2ccccc2)n1C	i	-2.9*	1.4	.	-4	0.051*
CN(C)S(=O)(=O)c1ccc(C(=O)N2CCOCC2)cc1	i	0.98	-0.46	20	9	.
CCCCn1nnc(NC(=S)NC(=O)c2ccc(-c3cccc(Cl)c3Cl)o2)n1	i	.	-0.72	.	2	.
O=S(=O)(Nc1nc2c(s1)CCCC2)c1ccc(Br)cc1	i	-3.2*	.	3	-8	0.076
O=C(NCC1CCCO1)c1c(O)c2cccc3c2n(c1=O)CC3 (stereo not given)	i	0.35	-0.65	-54	-8	.
COc1ccc(CCNC(=O)c2ccc(-c3ccc([N+](=O)[O-])cc3)o2)cc1OC	i	.	.	.	-15	0.075
O=C(CCc1nnc(CCC2CCCCC2)o1)NCCc1cccnc1	i	0.24	-0.48	.	1	.
Cc1ccc(NC(=O)c2ccc(Nc3ccccc3F)nc2)cc1	i	2.7*	-0.45	.	11	0.081
CC1CCCCC1NC(=O)CN1C(=O)CSc2cc(S(=O)(=O)N3CCCCCC3)ccc21 (stereo not given)	i	-4.5*	-0.38	-78	4	0.065*
CC(c1cccs1)N(Cc1ccco1)C(=S)Nc1ccccc1Cl (stereo not given)	i	-0.35	-0.67	-13	7	.
COc1ccc(NS(=O)(=O)c2cc(NC(=O)c3cc(F)c(F)c(F)c3F)ccc2N2CCCC2)cc1	i	.	-0.25	.	-6	0.084
COc1cc(C2NC(=O)NC(C)=C2C(C)=O)ccc1O (stereo not given)	i	0.0066	-0.83	.	-14	.
CCOc1ccc(NS(=O)(=O)c2cc(NC(=O)c3cccc(C)c3)ccc2Cl)cc1	i	.	-0.33	.	-1	.
CC(C)NC(=O)/C(C#N)=C/c1ccc(N(C)C)o1	?	-7.4*	.	.	-8	0.047*
CC(C)(C)C(=O)Cn1c(=N)n(Cc2ccccc2)c2ccccc21	i	.	-1.7	.	8	0.047*
O=C(COC(=O)CCSc1ccc(Cl)cc1)NCc1ccco1	i	0.067	0.17	-47	-3	.
O=C(COc1ccccc1C(=O)NCC1CCCO1)Nc1ccc(Br)cc1 (stereo not given)	i	-0.33	-1.3	-17	6	.
C=CCn1c(SCc2ccc(C(=O)Nc3nccs3)cc2)nnc1-c1ccc(C)c(Cl)c1	i	.	-0.83	.	-2	0.073
COc1cc(/C=C(\C#N)C(=O)Nc2ccccc2C(=O)O)cc(Cl)c1OC	i	-4.6*	0.62	.	-11	0.057*
O=C(CCC1N=C2c3ccccc3N=C(SCc3ccc(F)cc3)N2C1=O)NCc1ccco1 (stereo not given)	i	-0.81	0.72	-16	-9	.
CC(C)COc1cccc(C(=O)NC(=S)NCc2cccnc2)c1	i	.	-0.63	.	1	.
N#CC1=C(N)N(c2ccccc2)C(c2cccc([N+](=O)[O-])c2)C1(C#N)C#N (stereo not given)	i	.	0.35	-5	-5	0.037*
